{
  "source": "PubChem BioAssay (NCI)",
  "note": "This is part of a sample that, as a whole, favours compounds with a hit. Of some 79,000 tested, about 15% had one in any assay. A number with no mark means an inactive call. Active and inactive are the calls of the source. Cut-off read from the data, not from the text of the source: active = growth inhibition above about 70%; inactive = the rest. Where a SMILES comes first, the peptide text is derived from it. [ ]: non-standard residue; d: D form. Nva = CCC[CH](N)C(=O)O",
  "data": [
    {"assay": "NCI Yeast Anticancer Drug Screen. Data for the mec2-1 strain (AID 157)", "details": "S. cerevisiae mec2-1 strain, at 5.0 µM (retest, dose inferred, filed as 0.5), active compounds read high", "procedure,_shortened": "(§1)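 Readout is yeast growth inhibition, normalised to vehicle-treated controls, in the mec2-1 strain exposed to compound.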", "values": [
      {"compound": "O=C1C(C(O)(C(F)(F)Cl)C(F)(F)Cl)CCCC1C(O)(C(F)(F)Cl)C(F)(F)Cl", "note": "(stereo not given)", "growth inhibition": "97% (active)"},
      {"compound": "C=CCNCCC1CCCCCC1", "growth inhibition": "6%"},
      {"compound": "CCCC(N)C(=O)NC(C(=O)O)C(C)C", "note": "(stereo not given) (H-[Nva]-Val-OH; configuration not given here)", "growth inhibition": "-2%"},
      {"compound": "Cc1cc(N)c2cc(NC(=O)Nc3ccc4nc(C)cc(N)c4c3)ccc2n1", "growth inhibition": "100% (active)"},
      {"compound": "COc1ccc(N=Cc2ccccc2O)cc1", "growth inhibition": "0%"},
      {"compound": "Cc1cc(Br)c2ccccc2c1N", "growth inhibition": "2%"},
      {"compound": "c1ccc(-c2cc(Nc3ccc4c(c3)OCO4)c3cc(C4CCCCC4)ccc3n2)cc1", "growth inhibition": "6%"},
      {"compound": "CCCCCCCCc1cc[n+](C2=C([O-])c3ccccc3C(=O)C2=O)cc1", "growth inhibition": "100% (active)"},
      {"compound": "CCCCCCCCCCCc1nnc(N)o1", "growth inhibition": "11%"},
      {"compound": "O=C1OC(OCC#CCOC2OC(=O)C(Cl)=C2Cl)C(Cl)=C1Cl", "note": "(stereo not given)", "growth inhibition": "28%"},
      {"compound": "O=S(=O)(O)CC[S][Sn]([S]CCS(=O)(=O)O)([c]1ccccc1)[c]1ccccc1", "note": "(tested in a mixture with another compound)", "growth inhibition": "48%"},
      {"compound": "CC(C)NC(=O)OCCS(=O)c1c(Cl)c(Cl)nn1C", "note": "(stereo not given)", "growth inhibition": "11%"},
      {"compound": "CN1N=C2c3ccccc3CC[C@H]2C1c1cccc(O)c1", "note": "(stereo not given in full)", "growth inhibition": "5%"},
      {"compound": "O=C1CSC(=S)N1/N=C/c1ccc(Cl)c([N+](=O)[O-])c1", "growth inhibition": "0%"},
      {"compound": "O=C(O)CCCCCCCCC(=O)CCl", "growth inhibition": "23%"},
      {"compound": "O=C(NC1CCN(Cc2ccccc2)CC1)c1ccccc1I", "growth inhibition": "38%"},
      {"compound": "Cc1ccc(Nc2nc3c(s2)C(=O)c2ccccc2C3=O)cc1", "growth inhibition": "61%"},
      {"compound": "O=C(/C=C/c1ccccc1)c1cc2c(cc1O)OCO2", "growth inhibition": "-5%"},
      {"compound": "O=[N+]([O-])c1ccc(Sc2ccc([N+](=O)[O-])o2)o1", "growth inhibition": "94% (active)"},
      {"compound": "CCCCCCCCN(CCCCCCCC)CC(O)c1cc(OCC)nc2ccccc12", "note": "(stereo not given)", "growth inhibition": "4%"},
      {"compound": "CC(O)CCc1nc2ccccc2[nH]1", "note": "(stereo not given)", "growth inhibition": "2%"},
      {"compound": "CCCCCCCCCCCCCCCCSC(=NC)NC", "growth inhibition": "98% (active)"},
      {"compound": "O=C(O)CCC(O)=C1S(=O)(=O)OCCOS1(=O)=O", "growth inhibition": "-8%"},
      {"compound": "CCCCCCCCCCCCCCCCN", "growth inhibition": "20%"},
      {"compound": "COC1=C(Br)C(=O)N/C1=C(\\OC)c1ccccc1", "growth inhibition": "4%"}
    ]},
    {"assay": "NCI Yeast Anticancer Drug Screen. Data for the mec2-1 strain (AID 157)", "details": "S. cerevisiae mec2-1 strain, at 50.0 µM (retest, dose inferred, filed as 5.0), active compounds read high", "procedure,_shortened": "as §1", "values": [
      {"compound": "O=[N+]([O-])c1ccc(-c2ccc(-c3csc(Nc4ccccc4)n3)o2)cc1", "growth inhibition": "98% (active)"},
      {"compound": "C1=C(C2=C[P+](c3ccccc3)(c3ccccc3)C=C(c3ccccc3)O2)OC(c2ccccc2)=C[P+]1(c1ccccc1)c1ccccc1", "growth inhibition": "8%"},
      {"compound": "Cc1ccc(C2C(O)=C(c3ccccc3)Sc3ccc(C)cc32)cc1", "note": "(stereo not given)", "growth inhibition": "77% (active)"},
      {"compound": "CCc1n[nH]c(CC)c1CCCCCCOc1ccc(OC)cc1Cl", "growth inhibition": "77% (active)"},
      {"compound": "C=C1CC[C@H]2C(C)=CC[C@@H]3[C@H](OC(=O)[C@H]3CN3CCN(c4ccc(C)c([N+](=O)[O-])c4)CC3)[C@@H]12", "growth inhibition": "40%"},
      {"compound": "C(CCCCCN1CCCCC1)CCCCN1CCCCC1", "growth inhibition": "-8%"},
      {"compound": "CN(Cc1cnc2nc(N)nc(N)c2n1)c1ccc(C(=O)NC(CCC(=O)O)C(=O)O)cc1C(F)(F)F", "note": "(stereo not given)", "growth inhibition": "98% (active)"},
      {"compound": "CC(C(=O)O)C(N)C(=O)O", "note": "(stereo not given)", "growth inhibition": "-6%"},
      {"compound": "CCCCCCCCCCN(CCCCCCCCCC)C1CC(OC2CC(O)(C(O)CO)Cc3c(O)c4c(c(O)c32)C(=O)c2c(OC)cccc2C4=O)OC(C)C1O", "note": "(stereo not given)", "growth inhibition": "94% (active)"},
      {"compound": "COc1ccc(OCC(O)CN2CCN(c3cccc(Cl)c3)CC2)cc1", "note": "(stereo not given)", "growth inhibition": "28%"},
      {"compound": "O=C(O)c1ccccc1C(=O)c1ccc2c(c1)Cc1ccccc1-2", "growth inhibition": "4%"},
      {"compound": "Cc1cc(C2c3ccccc3-c3ccccc32)cc(C)c1O", "growth inhibition": "5%"},
      {"compound": "CC(C)(C)c1cc(Cl)c(O)c(Cc2cc(C(C)(C)C)cc(Cl)c2O)c1", "growth inhibition": "78% (active)"},
      {"compound": "COc1cccc(/C=C/C(C)=O)c1OC", "growth inhibition": "8%"},
      {"compound": "Cc1nc2c(cnn2C)cc1CCc1ccccc1", "growth inhibition": "35%"},
      {"compound": "O=C1C(C(O)(C(F)(F)Cl)C(F)(F)Cl)CCCC1C(O)(C(F)(F)Cl)C(F)(F)Cl", "note": "(stereo not given)", "growth inhibition": "100% (active)"},
      {"compound": "C=CCNCCC1CCCCCC1", "growth inhibition": "97% (active)"},
      {"compound": "CCCC(N)C(=O)NC(C(=O)O)C(C)C", "note": "(stereo not given) (H-[Nva]-Val-OH; configuration not given here)", "growth inhibition": "-3%"},
      {"compound": "Cc1cc(N)c2cc(NC(=O)Nc3ccc4nc(C)cc(N)c4c3)ccc2n1", "growth inhibition": "99% (active)"},
      {"compound": "COc1ccc(N=Cc2ccccc2O)cc1", "growth inhibition": "-33%"},
      {"compound": "Cc1cc(Br)c2ccccc2c1N", "growth inhibition": "39%"},
      {"compound": "c1ccc(-c2cc(Nc3ccc4c(c3)OCO4)c3cc(C4CCCCC4)ccc3n2)cc1", "growth inhibition": "96% (active)"},
      {"compound": "CCCCCCCCc1cc[n+](C2=C([O-])c3ccccc3C(=O)C2=O)cc1", "growth inhibition": "93% (active)"},
      {"compound": "CCCCCCCCCCCc1nnc(N)o1", "growth inhibition": "92% (active)"},
      {"compound": "O=C1OC(OCC#CCOC2OC(=O)C(Cl)=C2Cl)C(Cl)=C1Cl", "note": "(stereo not given)", "growth inhibition": "99% (active)"},
      {"compound": "O=S(=O)(O)CC[S][Sn]([S]CCS(=O)(=O)O)([c]1ccccc1)[c]1ccccc1", "note": "(tested in a mixture with another compound)", "growth inhibition": "98% (active)"},
      {"compound": "CC(C)NC(=O)OCCS(=O)c1c(Cl)c(Cl)nn1C", "note": "(stereo not given)", "growth inhibition": "37%"},
      {"compound": "CN1N=C2c3ccccc3CC[C@H]2C1c1cccc(O)c1", "note": "(stereo not given in full)", "growth inhibition": "34%"},
      {"compound": "O=C1CSC(=S)N1/N=C/c1ccc(Cl)c([N+](=O)[O-])c1", "growth inhibition": "40%"},
      {"compound": "O=C(O)CCCCCCCCC(=O)CCl", "growth inhibition": "99% (active)"},
      {"compound": "O=C(NC1CCN(Cc2ccccc2)CC1)c1ccccc1I", "growth inhibition": "50%"},
      {"compound": "Cc1ccc(Nc2nc3c(s2)C(=O)c2ccccc2C3=O)cc1", "growth inhibition": "98% (active)"},
      {"compound": "O=C(/C=C/c1ccccc1)c1cc2c(cc1O)OCO2", "growth inhibition": "3%"},
      {"compound": "O=[N+]([O-])c1ccc(Sc2ccc([N+](=O)[O-])o2)o1", "growth inhibition": "100% (active)"},
      {"compound": "CCCCCCCCN(CCCCCCCC)CC(O)c1cc(OCC)nc2ccccc12", "note": "(stereo not given)", "growth inhibition": "97% (active)"},
      {"compound": "CC(O)CCc1nc2ccccc2[nH]1", "note": "(stereo not given)", "growth inhibition": "-3%"},
      {"compound": "CCCCCCCCCCCCCCCCSC(=NC)NC", "growth inhibition": "99% (active)"},
      {"compound": "O=C(O)CCC(O)=C1S(=O)(=O)OCCOS1(=O)=O", "growth inhibition": "10%"},
      {"compound": "CCCCCCCCCCCCCCCCN", "growth inhibition": "99% (active)"},
      {"compound": "COC1=C(Br)C(=O)N/C1=C(\\OC)c1ccccc1", "growth inhibition": "1%"}
    ]}
  ]
}
